Most compounds without a hit are left out; they make up all but 3.3% or so of the library.
NS1 inh – qHTS Assay for Inhibitors of Influenza NS1 Protein Function. Potency, µM (doses to about 46.1 µM), inactives show at the highest dose activity, positive = more growth. 0.4% of 270,000 active; calls by dose curve; further: actives are rising curves; nearly all actives have a fitted effect of over 50% in size
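OD600 was taken as the measure of yeast growth restored by compound in an NS1-expressing S. cerevisiae strain. Cells had been washed out of glucose medium and diluted 1:100 into galactose -URA medium, pH 6.0.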
Sm TGR inh – qHTS Assay for the Inhibitors of Schistosoma Mansoni Peroxiredoxins | Schistosoma mansoni thioredoxin glutathione reductase (TGR), Q962Y6 | purified TGR, DTNB reduction, TNB absorbance 405 nm | Potency, µM (top dose mostly 114 µM), for inactives: at the highest dose activity change, negative = inhibition, most hits filed as inhibitors | 3% of 360,000 active | AID 485364, 2010; further: on the % scale 0 is the no-effect control and ±100 the full control effect; nearly all actives have a fitted effect of over 60% in size
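Kinetic colorimetric format: TGR-catalysed, NADPH-driven DTNB reduction monitored via TNB absorbance. Enzyme dispensed at 20 nM; compound exposure 15 min at room temperature before reaction start.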
LmPK inh – qHTS Assay for Inhibitors of Leishmania Mexicana Pyruvate Kinase (LmPK); purified LmPK, Kinase-Glo ATP luminescence, 1 h; 0.37% of 290,000 active; Potency, µM (highest dose often 57.5 µM), for the others: at the top dose activity change, negative = inhibition, actives largely listed as inhibitors; AID 1721, 2009; Q27686; further: on the % scale 0 is the no-effect control and ±100 the full control effect
Target sequence (Q27686 whole entry, looked up): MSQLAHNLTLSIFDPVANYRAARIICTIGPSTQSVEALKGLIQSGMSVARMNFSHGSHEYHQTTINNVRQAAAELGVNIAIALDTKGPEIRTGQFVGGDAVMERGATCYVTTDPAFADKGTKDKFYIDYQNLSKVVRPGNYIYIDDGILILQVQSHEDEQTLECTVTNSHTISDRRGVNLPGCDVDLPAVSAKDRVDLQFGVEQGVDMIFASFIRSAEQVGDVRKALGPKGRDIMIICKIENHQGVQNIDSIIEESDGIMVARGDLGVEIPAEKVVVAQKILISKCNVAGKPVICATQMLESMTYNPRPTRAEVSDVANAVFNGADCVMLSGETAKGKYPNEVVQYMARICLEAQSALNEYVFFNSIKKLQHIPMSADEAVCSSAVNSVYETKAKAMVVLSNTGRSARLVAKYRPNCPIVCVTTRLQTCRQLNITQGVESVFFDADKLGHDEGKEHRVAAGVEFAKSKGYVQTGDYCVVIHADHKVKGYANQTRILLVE
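Purified LmPK (0.1 nM) converted ADP (0.1 mM) to ATP with PEP (0.5 mM) in imidazole buffer pH 7.2 with KCl and MgCl2, 1 h at room temperature. ATP was read by Kinase-Glo luminescence; data normalized to uninhibited and no-enzyme controls.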
SARS PLP yeast – qHTS of Yeast-based Assay for SARS-CoV PLP; S. cerevisiae expressing SARS-CoV PLpro, growth rescue; Potency, µM (series often up to 32.9 µM), for inactives: top-dose activity, positive = growth rescue, hits mostly activators; 0.19% of 330,000 active; calls by dose curve; further: 0% is about no effect; nearly all actives have a fitted effect of over 55% in size
RE007 growth inh – qHTS Assay for Inhibitors of the HIV-1 protein Vpr; S. pombe RE007 Vpr strain, BacTiter-Glo ATP luminescence, 24 h; Potency, µM (titrated, usually from 92.2 µM), without a hit: at the highest dose activity change, negative = less growth, usual class: inhibitors; 0.21% of 360,000 active; AID 651644, 2012; active means well fitted falling curve with a large enough effect; inconclusive means small, poorly fitted or top-dose-only effect; inactive means no such curve, though single readings can be large or run the other way; further: on the % scale 0 is the no-effect control and ±100 the full control effect; nearly all actives have a fitted effect of over 50% in size
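Fission yeast RE007 carrying one integrated HIV-1 vpr copy, seeded at OD 0.01 in PMG+AL medium with 23 nL pinned compound. Grown 24 h at 30 degrees; viability read by BacTiter-Glo luminescence after 5 min.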
TbPYK inhibitor – qHTS of Trypanosoma Brucei Inhibitors; pyruvate kinase (Trypanosoma brucei), Q57TT1; TbPYK enzyme, Kinase-Glo Plus ATP luminescence, 45 min; Potency, µM (doses to about 76.8 µM), without a hit: at the highest dose activity, negative = inhibition, hits mostly inhibitors; 0.12% of 410,000 active; further: on the % scale 0 is the no-effect control and ±100 the full control effect; nearly all actives have a fitted effect of over 50% in size
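In this concentration-response screen, enzyme-free wells defined baseline while DMSO plates tracked drift. Each reaction combined TbPYK, substrate, compound and 130 uM ADP for 45 min at room temperature. Kinase-Glo Plus luminescence gave the signal.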
The depositor's hits bear a star; ? = inconclusive; . = no result given; [ ] = remark or other dose. Unless noted, the call rests on the fitted dose curve; in most records, active means well fitted curve in the direction sought with a large enough effect; inconclusive means small, poorly fitted or top-dose-only effect, or another doubt; inactive means no such curve, though single readings can be large; an effect the other way counts as inactive or inconclusive. Potency means the concentration at half of the fitted maximal effect.

SMILES	NS1 inh	Sm TGR inh	LmPK inh	SARS PLP yeast	RE007 growth inh	TbPYK inhibitor
Cc1ncoc1C(=O)Nc1ccccc1-c1ccccc1	1%	1µM*	2%	2%	10%	-6%
O=C(CSc1ccc(-c2ccco2)nn1)NCc1ccc(Cl)cc1	-5%	16µM*	-1%	-8%	-9%	-16%
CCCN(CCC)CCNC(=O)c1cc2c(=O)n(C)c3ccccc3c2n1C	-6%	50µM*	-1%	4%	-7%	1%
CCCCNc1c(CN)cnc2cc(Cl)ccc12	-6%	.	.	.	.	.
NNC(=O)c1ccc[n+](CCc2ccccc2)c1	1%	.	.	.	.	.
O=C(Nc1ccc2c(c1)nc1n2CCN(C2CCCCC2)C1)NC1CCCCC1	12%	13µM*	0%	0%	.	.
COc1nc(C)ccc1-c1noc(-c2ccccn2)n1	-6%	5%	22µM*	4%	1%	-5%
CCOc1ccc(NC(=O)CSc2ccc(-c3ccccn3)nn2)cc1	-3%	-12%	1%	7.9µM*	-5%	-2%
O=C(OCc1nnc(-c2ccccc2)o1)C1CC(=O)N(Cc2ccco2)C1 (configuration not stated)	.	14µM*	5%	1%	4%	-3%
O=C1C=CC(=O)N1N(c1ccccc1)c1ccccc1	-50%	2.5µM*	?	-60%	.	?
Cc1cc(C)n2cc(CSCc3ccco3)nc2n1	3%	40µM*	2%	6%	-10%	0%
O=C(O)CCCN1C(=O)/C(=C\c2ccc(-c3nc4ccccc4s3)o2)SC1=S	-1%	35µM*	8%	0%	4%	0%
CCOC(=O)C1=C(CS(=O)(=O)c2ccc(F)c(C)c2)NC(=O)NC1c1ccccc1OC (configuration not stated)	.	-1%	.	.	.	-2%
C#C[C@@]1(OC(C)=O)CC[C@H]2[C@@H]3CCC4=CC(=O)CC[C@@H]4[C@H]3CC[C@@]21C	.	.	.	.	.	7%
C=C[C@@]1(C)C[C@H](OC(=O)CSC(C)(C)CNC(=O)[C@@H](N)C(C)C)[C@@]2(C)C(C)CC[C@@]3(CCC(=O)[C@@H]32)[C@H](C)[C@H]1O (some centres not stated)	.	.	.	.	.	0%
CCOc1ccc2c(c1)n([O-])c1c([n+]2=O)CCCC1	-7%	5.6µM*	-6%	6%	10%	-13%
Cc1ccccc1C(=O)NNC(=O)/C=C\C(=O)O	0%	2µM*	3%	-2%	6%	-11%
Cc1cc(C)cc(-n2c(SCC(N)=O)nc3c(oc4ccccc43)c2=O)c1	.	-5%	.	.	.	0%
Cc1c(NC=C(C#N)C#N)c(=O)n(-c2ccccc2)n1C	-4%	0%	3%	1%	2%	-1%
COc1ccc(N=Nc2cc(C)ccc2O)cc1	3%	-24%	?	0%	-21%	3%
Cc1ccc(S(=O)(=O)NNC(=O)c2cccnc2)cc1	.	-5%	7%[11.5 µM]	1%	0%	-7%
CN(C)S(=O)(=O)c1cccc(NC(=O)C2Cc3ccccc3CN2C(=O)c2ccco2)c1 (configuration not stated)	6%	18µM*	5%	4%	-19%	-23%
CC1(C)CC(=O)C(C=NCCN2CCN(C3CC(=O)N(c4ccc(Cl)c(Cl)c4)C3=O)CC2)=C(O)C1 (configuration not stated)	-49%	25µM*	4%	-6%	10µM*	5%
Nc1nc(N)nc(CC(=O)O)n1	-1%	.	.	.	.	.
Nc1ccc(S(=O)(=O)NCc2nccs2)cc1	-2%	.	.	.	.	.
SMILES	NS1 inh	Sm TGR inh	LmPK inh	SARS PLP yeast	RE007 growth inh	TbPYK inhibitor
CC(C)CCn1nnnc1C(c1ccc(N(C)C)cc1)N1CCN(C(=O)c2ccco2)CC1 (configuration not stated)	16%	45µM*	0%	-17%	3%	0%
CC1(C)CC2CC(C)(CN2S(=O)(=O)c2cccc(C(=O)OCC(=O)NC(N)=O)c2)C1 (configuration not stated)	.	16µM*	.	-2%	-9%	-6%
CCc1ccc(N=c2c([N+](=O)[O-])nn(-c3ccc4c(c3)OCCO4)n2O)cc1	.	10µM*	6%	2%	19%	2%
COc1ccc(OC)c(NC(=O)CCCOc2cc(=O)n(C)c3ccccc23)c1	.	-15%	.	.	.	10%
COc1ccc2c(c1)O/C(=C\c1ccco1)C2=O	15%	7.9µM*	-8%	-6%	-5%	-11%
Clc1ccc(CSc2ccc(-c3ccco3)nn2)cc1	.	28µM*	0%	-2%	-8%	-4%
Cc1cc(C)n(C2=NS(=O)(=O)c3ccccc32)n1	-72%	-4%	13µM*	-1%	11%	-1%
Cc1cc(C)c(Cn2c(=O)n(CCCC(=O)NCc3ccc4c(c3)OCO4)c(=O)c3sccc32)c(C)c1	.	1%	.	.	.	0%
Cc1ccc(CNC(=O)C2CCN(S(=O)(=O)c3c(C)noc3/C=C/c3ccco3)CC2)cc1	-10%	40µM*	7%	7%	4%	2%
CCCCNC(=O)c1[nH]c(C2CCNCC2)nc1-c1cccc(C(F)(F)F)c1	.	.	.	.	-10%	.
Cc1oc(-c2ccccc2Cl)nc1CS(=O)CC(=O)NCCc1ccccc1 (configuration not stated)	13%	0%	-4%	12%	-9%	-4%
O=C(/C=C/Nc1ccccc1)c1ccccc1	-36%	98%	7.9µM*	-22%	?	-22%
COC(=O)C1=C(O)/C(=C\c2ccc(OCC(=O)Nc3ccccc3)cc2)N=C1C	-2%	2%	-1%	?	2%	4%
CCCCN=C1NN=C(c2ccc3c(c2)OCCO3)CS1	.	14%	-3%[11.5 µM]	1%	-13%	?
CCC(C)n1c(-c2cccc(S(=O)(=O)N3CCOCC3)c2)n[nH]c1=S (configuration not stated)	.	5%	.	0%	-3%	7.1µM*
CCN(CC)c1ccc(C(=O)O)cc1	5%	6%	-4%	-15%	-16%	-12%
O=C(COc1ccc(Cl)cc1)N1N=C(c2cccs2)CC1c1ccco1 (configuration not stated)	.	.	.	.	9%	0%
